{"source": "paper PMC3404119", "about": "“Topology and Dynamics of the Zebrafish Segmentation Clock Core Circuit”", "data": [{"biological_target": "T1, Her1-GFP homodimer (zebrafish (Danio rerio), UniProt Q90463 1-328)", "T1 sequence": "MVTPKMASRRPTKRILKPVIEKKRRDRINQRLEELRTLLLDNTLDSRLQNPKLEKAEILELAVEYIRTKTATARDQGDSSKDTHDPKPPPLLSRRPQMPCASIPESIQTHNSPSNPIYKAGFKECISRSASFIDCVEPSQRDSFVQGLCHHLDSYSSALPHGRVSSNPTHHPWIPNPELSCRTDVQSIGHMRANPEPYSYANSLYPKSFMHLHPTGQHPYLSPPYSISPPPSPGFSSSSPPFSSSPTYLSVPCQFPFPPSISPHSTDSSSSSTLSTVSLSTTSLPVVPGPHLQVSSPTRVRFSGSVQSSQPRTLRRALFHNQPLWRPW", "test": "MITOMI; PPARgamma-mCherry co-present (non-interacting control); TnT SP6 wheat germ expression extract on MITOMI chip, 3 h at room temperature; salt and pH not stated; PBS used for washing; high values mean tight binding", "settings": "protein: ivt; tags: C-terminal GFP; chain copies: 2; label: Cy5; dsDNA, one strand shown", "values": [{"sequence": "ATACACAGTGCGC", "binding signal": "0.0128 ± 0.000425 relative affinity (strongest site = 1)"}, {"sequence": "TTGCTCGTGCTT", "binding signal": "0.0235 ± 0.00192 relative affinity (strongest site = 1)"}, {"sequence": "CTGCACGTGCAT", "binding signal": "0.0391 ± 0.00232 relative affinity (strongest site = 1)"}, {"sequence": "CTGCTCGTGCTT", "binding signal": "0.0197 ± 0.00116 relative affinity (strongest site = 1)"}, {"sequence": "GCGCTCGTGCGC", "binding signal": "0.0291 ± 0.00508 relative affinity (strongest site = 1)"}, {"sequence": "CGGCGCGTGCCA", "binding signal": "0.73 ± 0.0316 relative affinity (strongest site = 1)"}, {"sequence": "TGACGCGTGTGA", "binding signal": "0.118 ± 0.00595 relative affinity (strongest site = 1)"}, {"sequence": "CGACACGTGCTC", "binding signal": "0.416 ± 0.00933 relative affinity (strongest site = 1)"}, {"sequence": "CAGCGCGTGCCT", "binding signal": "0.227 ± 0.0107 relative affinity (strongest site = 1)"}, {"sequence": "AGACACGCGCTA", "binding signal": "0.118 ± 0.00385 relative affinity (strongest site = 1)"}, {"sequence": "GTTCGCGTGTGC", "binding signal": "0.0452 ± 0.00123 relative affinity (strongest site = 1)"}, {"sequence": "AAGCACGTGATC", "binding signal": "0.0423 ± 0.00127 relative affinity (strongest site = 1)"}, {"sequence": "TGCCGCGTGCCG", "binding signal": "0.216 ± 0.0104 relative affinity (strongest site = 1)"}, {"sequence": "CCGCGCGTGCCA", "binding signal": "0.279 ± 0.0129 relative affinity (strongest site = 1)"}, {"sequence": "AGCCACGTGGCT", "binding signal": "0.57 ± 0.0193 relative affinity (strongest site = 1)"}, {"sequence": "TGCCGCGTGCAC", "binding signal": "0.033 ± 0.00214 relative affinity (strongest site = 1)"}, {"sequence": "CTCCTCGTGTTG", "binding signal": "0.0177 ± 0.000557 relative affinity (strongest site = 1)"}, {"sequence": "AGCCTCGTGTAA", "binding signal": "0.0363 ± 0.00627 relative affinity (strongest site = 1)"}, {"sequence": "TTCCACGGGTCT", "binding signal": "0.0411 ± 0.00212 relative affinity (strongest site = 1)"}, {"sequence": "TCCCACGGGATT", "binding signal": "0.0209 ± 0.00257 relative affinity (strongest site = 1)"}, {"sequence": "TTGCACGTGTAC", "binding signal": "0.0556 ± 0.0021 relative affinity (strongest site = 1)"}]}, {"biological_target": "T2, Her7 (coupled to chip, Fig 2D);Hes6-mCherry (zebrafish (Danio rerio);zebrafish …, UniProt Q9I9K1;Q6P0J1 1-206;1-226, |)", "T2 sequence 1": "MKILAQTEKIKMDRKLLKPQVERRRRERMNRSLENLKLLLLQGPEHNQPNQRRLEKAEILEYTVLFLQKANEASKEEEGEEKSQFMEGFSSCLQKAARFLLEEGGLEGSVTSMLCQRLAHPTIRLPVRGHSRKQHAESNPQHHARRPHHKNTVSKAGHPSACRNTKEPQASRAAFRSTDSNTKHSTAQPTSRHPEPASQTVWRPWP", "T2 sequence 2": "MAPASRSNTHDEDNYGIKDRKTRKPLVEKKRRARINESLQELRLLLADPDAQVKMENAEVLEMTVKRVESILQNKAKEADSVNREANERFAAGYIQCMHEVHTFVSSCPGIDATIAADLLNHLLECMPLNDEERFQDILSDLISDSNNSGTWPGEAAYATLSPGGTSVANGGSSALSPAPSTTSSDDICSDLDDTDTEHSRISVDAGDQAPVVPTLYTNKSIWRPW", "test": "MITOMI; Her7:Hes6 heterodimer, Her7 coupled to chip and Hes6-mCherry in solution; TnT SP6 wheat germ expression extract on MITOMI chip, 3 h at room temperature; salt and pH not stated; PBS used for washing; high values mean tight binding", "settings": "protein: ivt;ivt; copies: 1;1; label: Cy5; dsDNA, one strand shown", "values": [{"sequence": "ATACACAGTGCGC", "binding signal": "0.0208 ± 0.0021 relative affinity (strongest site = 1)"}, {"sequence": "TTGCTCGTGCTT", "binding signal": "0.109 ± 0.00195 relative affinity (strongest site = 1)"}, {"sequence": "CTGCACGTGCAT", "binding signal": "0.158 ± 0.00223 relative affinity (strongest site = 1)"}, {"sequence": "CTGCTCGTGCTT", "binding signal": "0.103 ± 0.00315 relative affinity (strongest site = 1)"}, {"sequence": "GCGCTCGTGCGC", "binding signal": "0.0861 ± 0.00202 relative affinity (strongest site = 1)"}, {"sequence": "CGGCGCGTGCCA", "binding signal": "0.959 ± 0.0356 relative affinity (strongest site = 1)"}, {"sequence": "TGACGCGTGTGA", "binding signal": "0.387 ± 0.0053 relative affinity (strongest site = 1)"}, {"sequence": "CGACACGTGCTC", "binding signal": "0.638 ± 0.0296 relative affinity (strongest site = 1)"}, {"sequence": "CAGCGCGTGCCT", "binding signal": "0.4636 ± 0.00426 relative affinity (strongest site = 1)"}, {"sequence": "AGACACGCGCTA", "binding signal": "0.2749 ± 0.00267 relative affinity (strongest site = 1)"}, {"sequence": "GTTCGCGTGTGC", "binding signal": "0.1 ± 0.00206 relative affinity (strongest site = 1)"}, {"sequence": "AAGCACGTGATC", "binding signal": "0.0912 ± 0.0018 relative affinity (strongest site = 1)"}, {"sequence": "TGCCGCGTGCCG", "binding signal": "0.369 ± 0.00323 relative affinity (strongest site = 1)"}, {"sequence": "CCGCGCGTGCCA", "binding signal": "0.516 ± 0.0179 relative affinity (strongest site = 1)"}, {"sequence": "AGCCACGTGGCT", "binding signal": "0.347 ± 0.00813 relative affinity (strongest site = 1)"}, {"sequence": "TGCCGCGTGCAC", "binding signal": "0.163 ± 0.00188 relative affinity (strongest site = 1)"}, {"sequence": "CTCCTCGTGTTG", "binding signal": "0.0605 ± 0.00276 relative affinity (strongest site = 1)"}, {"sequence": "AGCCTCGTGTAA", "binding signal": "0.0516 ± 0.00244 relative affinity (strongest site = 1)"}, {"sequence": "TTCCACGGGTCT", "binding signal": "0.0587 ± 0.00207 relative affinity (strongest site = 1)"}, {"sequence": "TCCCACGGGATT", "binding signal": "0.0207 ± 0.00168 relative affinity (strongest site = 1)"}, {"sequence": "TTGCACGTGTAC", "binding signal": "0.178 ± 0.00237 relative affinity (strongest site = 1)"}]}]}
